{
  "source": "PubChem BioAssay AID639",
  "about": "(Emory University Molecular Libraries Screening Center, 2007)",
  "note": "Screen size: about 86,000 compounds; about 1,200 (1.4%) were called active. Only a selection was taken, and actives are over-represented in it overall. A number with no mark means an inactive call. Rule as the data show it: active = activity above about 200%; inactive = the rest.",
  "data": [
    {"target": "Estrogen receptor (Homo sapiens) (UniProt P03372)", "sequence (P03372 whole entry, looked up, the tested form may be a part)": "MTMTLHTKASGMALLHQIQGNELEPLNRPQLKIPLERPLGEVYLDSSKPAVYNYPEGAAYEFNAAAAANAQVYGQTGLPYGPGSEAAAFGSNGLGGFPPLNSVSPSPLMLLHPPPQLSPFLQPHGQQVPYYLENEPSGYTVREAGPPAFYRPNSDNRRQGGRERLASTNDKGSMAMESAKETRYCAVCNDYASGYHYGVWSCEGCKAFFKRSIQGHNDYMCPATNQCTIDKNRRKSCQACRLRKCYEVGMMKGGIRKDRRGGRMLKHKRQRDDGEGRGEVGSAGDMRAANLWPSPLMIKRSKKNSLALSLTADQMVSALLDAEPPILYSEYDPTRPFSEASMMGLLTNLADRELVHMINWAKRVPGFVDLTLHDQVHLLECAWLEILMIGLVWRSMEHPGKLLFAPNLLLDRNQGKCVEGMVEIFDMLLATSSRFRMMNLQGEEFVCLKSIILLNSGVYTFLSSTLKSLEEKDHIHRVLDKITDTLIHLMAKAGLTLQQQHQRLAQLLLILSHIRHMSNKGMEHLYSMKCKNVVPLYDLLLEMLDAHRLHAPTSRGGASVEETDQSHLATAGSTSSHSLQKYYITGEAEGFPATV", "experiment": "ERα coactivator recruitment potentiators – biochemical, TR-FRET, ERα LBD, low estradiol, primary screen (AID 639);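 also: binding measured in presence of low estradiol as agonist stimulus; 0% = peptide alone without receptor and 100% = receptor with peptide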", "conditions": "TR-FRET ERalpha-LBD/SRC-Cy5 coactivator binding, 2 h; at 25.6 µM; hits give high values; 100 = basal binding, no effect", "values": [
      {"smiles": "CCCc1nc(NCc2ccc3c(c2)OCO3)c2nnn(Cc3ccccc3Cl)c2n1", "coactivator binding (% of control)": "118%"},
      {"smiles": "CC(=O)c1ccc(-n2nnnc2SCC(=O)N2CCN(C(=O)c3ccco3)CC2)cc1", "coactivator binding (% of control)": "102%"},
      {"smiles": "O=c1[nH][nH]c(C(F)(F)F)c1C=NCc1ccccc1Cl", "coactivator binding (% of control)": "109%"},
      {"smiles": "CC(C)c1nc(-c2ccccn2)no1", "coactivator binding (% of control)": "105%"},
      {"smiles": "CCOC(=O)c1ccc2c(c1)nc(C)n2CC", "coactivator binding (% of control)": "89.8%"},
      {"smiles": "CCC(C(=O)NC1CCCC1)N(C(=O)c1snc(C(N)=O)c1N)c1ccc2c(c1)OCCO2", "note": "(configuration not stated)", "coactivator binding (% of control)": "244% [fluorescence artefact?] (active)"},
      {"smiles": "Cc1ccc(-n2nc3cc(Cl)c(NC(=O)c4ccco4)cc3n2)cc1", "coactivator binding (% of control)": "112%"},
      {"smiles": "O=c1[nH]c(SCc2ccccc2)nnc1-c1ccccc1", "coactivator binding (% of control)": "103%"},
      {"smiles": "Cc1nc(N2CCOCC2)nc2c1CCCC2", "coactivator binding (% of control)": "111%"},
      {"smiles": "O=S(=O)(NCCNS(=O)(=O)c1ccccc1)c1ccccc1", "coactivator binding (% of control)": "108%"},
      {"smiles": "CCN(CC(=O)Nc1ccccc1OC)C(=O)Cn1cnc2ccccc2c1=O", "coactivator binding (% of control)": "97.9%"},
      {"smiles": "COCCn1c(SCc2nc3cc(OC)c(OC)cc3c(=O)[nH]2)nnc1-c1ccncc1", "coactivator binding (% of control)": "112%"},
      {"smiles": "CCCCC(C(=O)OCC(=O)c1ccc(OC)cc1)N1C(=O)c2ccccc2C1=O", "note": "(configuration not stated)", "coactivator binding (% of control)": "97.8%"},
      {"smiles": "COc1ccc(N2CCN(Cc3ccc(Br)s3)CC2)cc1", "coactivator binding (% of control)": "108%"},
      {"smiles": "CCOc1cc(-c2cc(-c3ccc(OC)cc3)nc(N)c2C#N)ccc1O", "coactivator binding (% of control)": "146%"},
      {"smiles": "CC(C)C[C@@H](N)c1nnc(SCC(=O)c2ccc(Cl)cc2)o1", "coactivator binding (% of control)": "100%"},
      {"smiles": "C/C(O)=C\\c1nc(=O)c2c(C)cc(C)nc2n1-c1ccccc1", "coactivator binding (% of control)": "297% [fluorescence artefact?] (active)"},
      {"smiles": "O=C(Nc1cccc(-c2nc3ncccc3o2)c1)c1ccco1", "coactivator binding (% of control)": "108%"},
      {"smiles": "CC(C)C(c1nnnn1CCc1ccccc1)N1CCN(C(=O)c2ccco2)CC1", "note": "(configuration not stated)", "coactivator binding (% of control)": "118%"},
      {"smiles": "COCCn1c(=S)[nH]c2cc(C(=O)NCCc3ccc(OC)c(OC)c3)ccc2c1=O", "coactivator binding (% of control)": "179%"},
      {"smiles": "COc1ccc(NC(=O)CC2COc3ccccc3O2)c(OC)c1", "note": "(configuration not stated)", "coactivator binding (% of control)": "104%"},
      {"smiles": "CC(NC(=O)C1CCC(CNc2c(N3CCOCC3)c(=O)c2=O)CC1)c1ccccc1", "note": "(configuration not stated)", "coactivator binding (% of control)": "98.1%"},
      {"smiles": "Fc1ccc(-c2nnc3sc(-c4ccc5c(c4)OCO5)nn23)cc1", "coactivator binding (% of control)": "258% (active)"},
      {"smiles": "COc1ccc(NC(=O)CSc2nnc(-c3cccs3)n2Cc2ccco2)cc1OC", "coactivator binding (% of control)": "95.3%"},
      {"smiles": "C/C(=N\\NS(=O)(=O)c1ccc(Br)cc1)c1cccs1", "coactivator binding (% of control)": "101%"},
      {"smiles": "CCOC(=O)C1=C(c2ccccc2)O/C(=C(/C(=O)OC)C(F)(F)F)S1", "coactivator binding (% of control)": "360% [fluorescence artefact?] (active)"},
      {"smiles": "COc1cc(OC)c(NC(=O)c2ccc(Br)o2)cc1Cl", "coactivator binding (% of control)": "112%"},
      {"smiles": "CCS(=O)(=O)c1ccc2oc(SCC(=O)N3c4ccccc4CC3C)nc2c1", "note": "(configuration not stated)", "coactivator binding (% of control)": "98%"},
      {"smiles": "CC1CCN(C(=O)c2cc3nc(C4CC4)cc(C(F)(F)F)n3n2)CC1", "coactivator binding (% of control)": "93.5%"},
      {"smiles": "Cc1ccc(C)c(NC2=NCC(=O)N2c2ccc3c(c2)OCCO3)c1", "coactivator binding (% of control)": "103%"},
      {"smiles": "Cc1nc2c(-c3ccc(F)cc3)c(C)nn2c(C)c1CCC(=O)NCc1ccco1", "coactivator binding (% of control)": "96.1%"},
      {"smiles": "CCOCCCNC(=O)C(NC(=O)c1ccc(=O)[nH]c1)c1ccc(C)cc1", "note": "(configuration not stated)", "coactivator binding (% of control)": "107%"},
      {"smiles": "O=C(Cn1nnc(-c2ccc(CN3CCOCC3)cc2)n1)NC1CCCCC1", "coactivator binding (% of control)": "123%"},
      {"smiles": "CCOC(=O)c1c(C)oc2cc(Br)c(OCC(N)=O)cc12", "coactivator binding (% of control)": "156%"},
      {"smiles": "Fc1ccc(-n2c(Cc3ccccc3)nnc2SCc2nc(-c3ccc(Cl)cc3)no2)cc1", "coactivator binding (% of control)": "95.3%"},
      {"smiles": "CCn1c(SCC(=O)NCC2CCCO2)nc2cc(S(=O)(=O)N3CCCCC3)ccc21", "note": "(configuration not stated)", "coactivator binding (% of control)": "88.2%"},
      {"smiles": "Cc1cccc(-n2nc3c(c2NC(=O)c2ccc(Br)o2)CSC3)c1C", "coactivator binding (% of control)": "129%"},
      {"smiles": "COc1ccc(-n2ncc3c(N4CCc5ccccc54)ncnc32)cc1", "coactivator binding (% of control)": "200% [fluorescence artefact?] (active)"},
      {"smiles": "CC1Cc2ccccc2N1C(=O)CSc1nc2ccccc2o1", "note": "(configuration not stated)", "coactivator binding (% of control)": "111%"},
      {"smiles": "CC1(C)C2CCC13CS(=O)(=O)NC3C2", "note": "(configuration not stated)", "coactivator binding (% of control)": "96.5%"},
      {"smiles": "COC(=O)c1cc(OC)ccc1-c1ccc(OC)cc1", "coactivator binding (% of control)": "117%"},
      {"smiles": "CCOC(=O)Cc1csc(NC(=O)CSc2nnc(-c3cccnc3)n2Cc2ccco2)n1", "coactivator binding (% of control)": "114%"},
      {"smiles": "Cc1nc(N2CCN(c3ncccn3)CC2)c2oc3ccccc3c2n1", "coactivator binding (% of control)": "207% [fluorescence artefact?] (active)"},
      {"smiles": "O=C(Nc1nncs1)c1cccc(S(=O)(=O)N2CCCCC2)c1", "coactivator binding (% of control)": "91.9%"},
      {"smiles": "Cc1cc(Cl)c(S(=O)(=O)N(C)C)cc1OCC(N)=O", "coactivator binding (% of control)": "103%"},
      {"smiles": "CCOCc1nnc(NC(=O)CSc2ccc(C)cc2)s1", "coactivator binding (% of control)": "102%"},
      {"smiles": "Cc1cc(NC(=O)CSc2nc(C(C)C)nc3sc4c(c23)CCC(C)C4)no1", "note": "(configuration not stated)", "coactivator binding (% of control)": "269% [fluorescence artefact?] (active)"},
      {"smiles": "C/C(=N\\NC(=O)c1ccc(C)cc1)C1C(=O)c2ccccc2C1=O", "coactivator binding (% of control)": "71.8%"},
      {"smiles": "Cc1cc(NC(=O)CCC(=O)N(CC(=O)NCC2CCCO2)c2ccccc2C)no1", "note": "(configuration not stated)", "coactivator binding (% of control)": "101%"},
      {"smiles": "COc1ccc(C(c2nnnn2C2CCCCC2)N2CCN(c3ccccc3F)CC2)cc1", "note": "(configuration not stated)", "coactivator binding (% of control)": "87.6%"},
      {"smiles": "Cc1cc(C)c2nc(N3CCCC3)c(C#N)cc2c1", "coactivator binding (% of control)": "101%"},
      {"smiles": "O=C(C(NS(=O)(=O)c1cccc2nsnc12)c1ccccc1)N1CCN(c2ccccc2)CC1", "note": "(configuration not stated)", "coactivator binding (% of control)": "102%"},
      {"smiles": "CCOc1cccc(NC(=O)CC#N)c1", "coactivator binding (% of control)": "101%"},
      {"smiles": "CCn1c(CNC(=O)c2ccccc2)nnc1SCC(=O)N1CCN(c2ccccc2)CC1", "coactivator binding (% of control)": "106%"},
      {"smiles": "C=CCn1c(SCc2c(C)noc2C)nc2sc3c(c2c1=O)CCC(C)C3", "note": "(configuration not stated)", "coactivator binding (% of control)": "93.6%"},
      {"smiles": "CSc1ccc(-c2c(C#N)c(N)nc3c2c(C)nn3-c2ccccc2)cc1", "coactivator binding (% of control)": "210% [fluorescence artefact?] (active)"},
      {"smiles": "O=C(Nc1ccc(Br)cc1)c1cccc(NC(=O)C2C3CC4OC(=O)C2C4C3)c1", "note": "(configuration not stated)", "coactivator binding (% of control)": "115%"},
      {"smiles": "O=C(Nc1nc2ccc(S(=O)(=O)N3CCCC3)cc2s1)C1CCCO1", "note": "(configuration not stated)", "coactivator binding (% of control)": "103%"},
      {"smiles": "COc1ccc(-c2ccc(-c3noc(-c4ccncc4)n3)c(OC)n2)cc1", "coactivator binding (% of control)": "107%"},
      {"smiles": "O=C(Nc1nc2cc3c(cc2s1)OCCO3)c1cccc(S(=O)(=O)N2CCOCC2)c1", "coactivator binding (% of control)": "122%"},
      {"smiles": "COc1ccc(N2CCN(C(=O)CCc3nc(-c4ccc(C)cc4)no3)CC2)cc1", "coactivator binding (% of control)": "106%"},
      {"smiles": "CCc1ccc(NC(=O)CSc2nnc(-c3cnccn3)n2Cc2ccco2)cc1", "coactivator binding (% of control)": "148%"},
      {"smiles": "CCSc1nnc(NC(=O)Cc2ccccc2OC)s1", "coactivator binding (% of control)": "246% [fluorescence artefact?] (active)"},
      {"smiles": "Cc1cccc(C)c1NC(=O)CSc1nnc(-c2ccccc2)n1Cc1ccc2c(c1)OCO2", "coactivator binding (% of control)": "98.5%"},
      {"smiles": "O=c1c(-c2ccc3c(c2)OCCO3)c(C(F)(F)F)oc2cc(O)cc(O)c12", "coactivator binding (% of control)": "346% [fluorescence artefact?] (active)"},
      {"smiles": "COc1ccc(C(=O)N2CC3(C)CC2CC(C)(C)C3)cc1OC", "note": "(configuration not stated)", "coactivator binding (% of control)": "118%"},
      {"smiles": "Cc1ccc(Cn2c(NC(=O)c3ccco3)nc3ccccc32)cc1", "coactivator binding (% of control)": "316% (active)"},
      {"smiles": "CCCCCN1CC(O)=C(c2nc(-c3ccc(Cl)cc3)cs2)C1=N", "coactivator binding (% of control)": "293% [fluorescence artefact?] (active)"},
      {"smiles": "COc1ccc(-c2nnc(SCC(=O)c3cccs3)o2)c(OC)c1", "coactivator binding (% of control)": "94.7%"},
      {"smiles": "Cc1ccc(OCC(=O)Nc2ccc(-c3nc4ncccc4o3)cc2)cc1", "coactivator binding (% of control)": "315% [fluorescence artefact?] (active)"},
      {"smiles": "O=C(NCCCN1CCCCCC1)c1ccc(N2CCCC2=O)cc1", "coactivator binding (% of control)": "588% [fluorescence artefact?] (active)"},
      {"smiles": "Fc1ccc(-c2ccc(-c3nn4c(-c5ccco5)nnc4s3)o2)cc1", "coactivator binding (% of control)": "84.9%"},
      {"smiles": "c1ccc(CCn2nnnc2CN2CCN(C3CCCC3)CC2)cc1", "coactivator binding (% of control)": "110%"},
      {"smiles": "Cc1ccc2cc(C#N)c(SCC(=O)NCC3CCCO3)nc2c1C", "note": "(configuration not stated)", "coactivator binding (% of control)": "240% [fluorescence artefact?] (active)"},
      {"smiles": "Cn1c(C(=O)NCCc2ccsc2)cc2c(=O)n(C)c3ccccc3c21", "coactivator binding (% of control)": "278% (active)"},
      {"smiles": "O=c1c2ccccc2nc2n1C1(CCCCC1)Cc1ccccc1-2", "coactivator binding (% of control)": "109%"},
      {"smiles": "Cc1cccc(-n2ncc3c(N4CCc5ccccc54)ncnc32)c1", "coactivator binding (% of control)": "137%"}
    ]}
  ]
}
